The supplement of paper PMC7411054
Unmarked numbers belong to inactive results.

The compounds below were run on A549-TUBA1B-RELA (assay: phenotypically active (imaging signature differs from DMSO and reproducible) at any of 0.3-9 uM (binary (1 = active, 0 = inactive)); higher = active). Conditions: treatment time: 24 h.
Procedure, shortened: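 Fifteen gene-edited A549, HepG2 and WPMY1 reporter lines (BFP segmentation plus GFP and RFP/FusionRed markers) were treated at 0.3, 1, 3 or 9 µM for 24 h, four wells each, then imaged live. Live-cell features per well were normalised to DMSO control wells. Deviation required ≥3 of 4 wells beyond the 95th percentile of DMSO Euclidean distances, and reproducibility required median replicate Pearson correlation above the 95th percentile of non-replicates. Phenotypic activity needed both criteria.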
In the case of `CCn1cnc2c(Nc3cccc(Cl)c3)nc(N[C@H]3CCCC[C@H]3N)nc21`, the phenotypically active is reported as 1 (active).
For `O=C(Nc1ccncc1)C(=O)c1cn(Cc2ccc(Cl)cc2)c2ccccc12` [Indibulin], the phenotypically active was 1 (active).
`CC[C@@H](C(=O)[C@@H](C)[C@@H](O)[C@H](C)[C@@H]1O[C@@H]([C@@H](CC)C(=O)O)CC[C@@H]1C)[C@H]1O[C@]2(C=C[C@@H](O)[C@]3(CC[C@@](C)([C@H]4CC[C@](O)(CC)[C@H](C)O4)O3)O2)[C@H](C)C[C@@H]1C` [Salinomycin Sodium] was tested, and the phenotypically active was 1 (active).
Work on `CC[C@@H](CO)NC(=O)[C@@H]1C=C2c3cccc4c3c(cn4C)C[C@H]2N(C)C1` [methysergide] yielded a phenotypically active of 0.
With `CN1C[C@H](C(=O)N[C@]2(C)O[C@@]3(O)[C@@H]4CCCN4C(=O)[C@H](Cc4ccccc4)N3C2=O)C=C2c3cccc4[nH]cc(c34)C[C@H]21` [ergotamine] the phenotypically active was 1 (active).
Work on `C[C@H](CCC(=O)O)C[C@H](C)C[C@H](C)C(=O)/C=C(\O)[C@H](C)C[C@H](C)C/C=C/[C@@H](C)[C@@H](O)[C@@H](C)[C@@H](O)C[C@@H]1CC[C@@](C)([C@H]2CC[C@@](C)([C@@H](C)O)O2)O1` [Ionomycin free acid] yielded a phenotypically active of 0.
In the case of `N#CC(C#N)=NNc1ccc(OC(F)(F)F)cc1`, the phenotypically active is reported as 1 (active).
For `COC1=CC(C)=C[C@@H](C)[C@@H](O)[C@@H](C)CC(C)=CC=C[C@H](OC)[C@@H]([C@@H](C)[C@@H](O)[C@H](C)[C@@]2(O)C[C@@H](O)[C@H](C)[C@@H](C(C)C)O2)OC1=O` [Bafilomycin A1], the phenotypically active was 1 (active).
With `COc1cc([C@@H]2c3cc4c(cc3[C@H](O)[C@H]3COC(=O)[C@H]23)OCO4)cc(OC)c1OC` [Podophyllotoxin] the phenotypically active was 1 (active).
`CC[C@]12C=CCN3CC[C@]4(C(=C(C(=O)OC)C1)Nc1ccccc14)[C@@H]32` [Tabersonine dichlorhydrate] was tested, and the phenotypically active was 1 (active).
